Data from PubChem BioAssay (Tox21).
“And” between values parts separate entries of the source, which are not always exact repeats. Identical values can stand only once. Records with an inconclusive call do not appear. The source made the active and inactive calls. Unless noted, the call rests on the fitted dose curve; in most records, active means well fitted curve in the direction sought with a large enough effect in the repeat runs; inconclusive means weak or mixed curves; inactive means no such curve, though single readings can be large; an effect the other way counts as inactive or inconclusive.

How the values were obtained:
[1] = qHTS assay to identify small molecule agonists of the peroxisome proliferator-activated receptor delta (PPARd) signaling pathway - cell viability counter screen (AID 743211); further: nearly all actives have a fitted effect of over 55% in size; further: potency means the concentration at half of the fitted maximal effect
In short: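 Multiplexed format: after the 2 h room-temperature LiveBLAzer B/G FRET step, CellTiter-Glo was added to the same wells. Luminescence after 30 min gave cell viability; compound exposure was 17 h at 37C.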

[2] = target: Peroxisome proliferator-activated receptor delta (Homo sapiens) (UniProt Q03181); assay: qHTS assay to identify small molecule agonists of the peroxisome proliferator-activated receptor delta (PPARd) signaling pathway (AID 743212; calls by dose curve;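 further: HEK293H cells with PPARd UAS beta-lactamase reporter GeneBLAzer system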)
In short: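 Beta-lactamase reporter read by fluorescence (LiveBLAzer B/G FRET, 2 h, room temperature). Test agents, in DMSO, incubated at 37 C with PPARd-bla HEK293H cells.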

[3] = qHTS assay to identify small molecule antagonists of the peroxisome proliferator-activated receptor delta (PPARd) signaling pathway - cell viability counter screen (AID 743213); further: nearly all actives have a fitted effect of over 50% in size
In short: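 PPARd-bla HEK293H cells (3000/well) got compound plus 300 nM L165041 agonist for 17 h at 37 C. Viability in the same wells came from CellTiter-Glo luminescence after 30 min at room temperature.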

[4] = target: Peroxisome proliferator-activated receptor delta (Homo sapiens) (UniProt Q03181); assay: qHTS assay to identify small molecule antagonists of the peroxisome proliferator-activated receptor delta (PPARd) signaling pathway (AID 743215; active means well fitted inhibition curve with a large enough effect in the signal ratio in the repeat runs, not every such curve was filed as active; the % refers to the signal ratio;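 further: cells stimulated with agonist L165041 at 300 nM final during compound exposure; series mostly up to about 62 µM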)
In short: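 Agonist L165041 (300 nM final) added with compound to PPARd-bla HEK293H UAS-bla reporter cells; 17 h incubation at 37 C. Read-out: LiveBLAzer FRET substrate, 2 h at room temperature, fluorescence intensity.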

[5] = qHTS assay to identify small molecule agonists of the farnesoid-X-receptor (FXR) signaling pathway - cell viability counter screen (AID 743218); further: nearly all actives have a fitted effect of over 45% in size
In short: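 Viability counter screen in the same wells: CellTiter-Glo luminescence, 30 min room-temperature incubation, measured after the beta-lactamase read. Cells were GeneBLAzer FXR-UAS-bla HEK 293T, compound-treated 16 h at 37C.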

[6] = target: Bile acid receptor (Homo sapiens) (UniProt Q96RI1); assay: qHTS assay to identify small molecule agonists of the farnesoid-X-receptor (FXR) signaling pathway (AID 743220; active means well fitted activation curve with a large enough effect in the signal ratio in the repeat runs, not every such curve was filed as active; the % refers to the signal ratio)
In short: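 FXR-UAS-bla HEK 293T cells carrying a UAS-driven beta-lactamase reporter were plated for 5 h at 37C/5% CO2, then exposed to DMSO-dissolved Tox21 10K compounds for 16 h at 37C. A LiveBLAzer B/G FRET substrate was loaded for 2 h at room temperature before fluorescence reading.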

[7] = qHTS assay to identify small molecule antagonists of the farnesoid-X-receptor (FXR) signaling pathway - cell viability counter screen (AID 743221; active means well fitted cell-killing curve with a large enough effect in the repeat runs, not every such curve was filed as active; further: nearly all actives have a fitted effect of over 50% in size)
In short: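 CellTiter-Glo, 30 min RT, luminescence; same wells as the LiveBLAzer FRET read. Cells: FXR-UAS-bla HEK 293T. Treatment: compound with chenodeoxycholic acid 50 uM final, 16 h at 37 C.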

[8] = target: Vitamin D3 receptor (Homo sapiens) (UniProt P11473); assay: qHTS assay to identify small molecule agonists of the vitamin D receptor (VDR) signaling pathway (AID 743222; calls by dose curve)
In short: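 Agonist mode, beta-lactamase reporter: fluorescence from LiveBLAzer B/G FRET substrate (2 h, room temperature) read after 16 h compound treatment at 37 C of VDR-bla cells, which were pre-incubated 4 h after seeding.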

[9] = target: Vitamin D3 receptor (Homo sapiens) (UniProt P11473); assay: qHTS assay to identify small molecule antagonists of the vitamin D receptor (VDR) signaling pathway (AID 743223; active means well fitted inhibition curve with a large enough effect in the signal ratio in the repeat runs, not every such curve was filed as active; the % refers to the signal ratio)
In short: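 After VDR-bla cells are plated and left 4 h at 37C, DMSO-dissolved compounds and 3 nM (final) calcitriol agonist are added. Incubation continues 16 h at 37C; FRET beta-lactamase substrate then develops 2 h at room temperature.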

[10] = qHTS assay to identify small molecule agonists of the vitamin D receptor (VDR) signaling pathway - cell viability counter screen (AID 743224); further: nearly all actives have a fitted effect of over 50% in size; further: potency means the concentration at half of the fitted maximal effect
In short: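 Counter screen run in the same wells as the VDR-bla reporter assay: CellTiter-Glo luminescence, 30 min at room temperature, after 16 h compound treatment at 37C of cells pre-plated for 4 h.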

[11] = qHTS assay to identify small molecule antagonists of the vitamin D receptor (VDR) signaling pathway - cell viability counter screen (AID 743225); further: nearly all actives have a fitted effect of over 50% in size
In short: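 Cytotoxicity toward the VDR-bla HEK 293T line was scored by ATP-based CellTiter-Glo luminescence, read in the wells already used for the beta-lactamase readout after 16 h compound treatment under 3 nM 1-alpha,25-dihydroxyvitamin D3 stimulation.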

[12] = qHTS assay to identify small molecule agonists of the NFkB signaling pathway (AID 1159509; active means well fitted curve in the direction sought with a large enough effect in the signal ratio in the repeat runs, not every such curve was filed as active; the % refers to the signal ratio; further: series mostly up to about 61 µM)
In short: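 Beta-lactamase reporter assay run in quantitative high-throughput format on an NF-kB-responsive ME-180 line, with 5 hr compound treatment and a FRET-based blue/green fluorescence readout.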

[13] = qHTS assay to identify small molecule agonists of the NFkB signaling pathway - cell viability counter screen (AID 1159515; calls by dose curve; further: series mostly up to about 61 µM; nearly all actives have a fitted effect of over 55% in size)
In short: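 Read by CellTiter-Glo luminescence (30 min, room temperature) in the wells also used for the beta-lactamase FRET read. ME-180 NFkB-bla cells at 2,000 per well were plated overnight, then exposed to compound for 5 hr at 37 C.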

[14] = qHTS assay to identify small molecule agonists of the endoplasmic reticulum stress response signaling pathway - cell viability counter screen (AID 1159517; calls by dose curve)
In short: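 Cytotoxicity of test compounds toward ESRE-bla HeLa cells was assessed after 5 hr exposure. The luminescent CellTiter-Glo signal was measured 30 min after reagent addition.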

[15] = qHTS assay to identify small molecule agonists of the AP-1 signaling pathway (AID 1159526; calls by dose curve)
[16] = target: Bile acid receptor (Homo sapiens) (UniProt Q96RI1); assay: qHTS assay to identify small molecule antagonists of the farnesoid-X-receptor (FXR) signaling pathway (AID 743217; active means well fitted inhibition curve with a large enough effect in the signal ratio in the repeat runs, not every such curve was filed as active; the % refers to the signal ratio)
In short: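 Antagonist mode: chenodeoxycholic acid at 50 uM final stimulates a UAS-driven beta-lactamase reporter in HEK 293T FXR-bla cells during 16 h, 37C compound exposure. Read-out is FRET substrate fluorescence after 2 h at room temperature.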

[17] = qHTS assay to identify small molecule antagonists of the retinoid-related orphan receptor gamma (ROR-gamma) signaling pathway - cell viability counter screen (AID 1159520); further: nearly all actives have a fitted effect of over 50% in size
In short: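 Tet-on ROR gamma CHO cells (1,000/well) were plated 4 hr, given compounds in DMSO for 2 hr at 37 C, then induced with 1 uM final doxycycline for 16 hr. Viability was read as ATP by CellTiter-Glo luminescence after 30 min.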

[18] = target: Nuclear receptor ROR-gamma (Homo sapiens) (UniProt P51449); assay: qHTS assay to identify small molecule antagonists of the retinoid-related orphan receptor gamma (ROR-gamma) signaling pathway (AID 1159521; further: nearly all actives have a fitted effect of over 50% in size; further: potency means the concentration at half of the fitted maximal effect)
In short: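 Readout: ONE-Glo luciferase luminescence, 30 min at room temperature. System: Tet-on RORγ CHO, RORE-LUC. Sequence: compound 2 h, doxycycline 1 uM final, 16 h at 37 C.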

[19] = qHTS assay to identify small molecule agonists of the AP-1 signaling pathway - cell viability counter screen (AID 1159525; calls by dose curve; further: nearly all actives have a fitted effect of over 55% in size)
In short: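 Each titration point was normalised to DMSO and tetra n-octyl ammonium bromide controls. The read was Cell Titer Glo luminescence after 30 min at RT, following 5 h compound exposure of ME-180 AP-1-bla cells at 37 °C.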

Measured: Potency

Chain of Peroxisome proliferator-activated receptor delta (Homo sapiens) (Q03181 whole entry, looked up): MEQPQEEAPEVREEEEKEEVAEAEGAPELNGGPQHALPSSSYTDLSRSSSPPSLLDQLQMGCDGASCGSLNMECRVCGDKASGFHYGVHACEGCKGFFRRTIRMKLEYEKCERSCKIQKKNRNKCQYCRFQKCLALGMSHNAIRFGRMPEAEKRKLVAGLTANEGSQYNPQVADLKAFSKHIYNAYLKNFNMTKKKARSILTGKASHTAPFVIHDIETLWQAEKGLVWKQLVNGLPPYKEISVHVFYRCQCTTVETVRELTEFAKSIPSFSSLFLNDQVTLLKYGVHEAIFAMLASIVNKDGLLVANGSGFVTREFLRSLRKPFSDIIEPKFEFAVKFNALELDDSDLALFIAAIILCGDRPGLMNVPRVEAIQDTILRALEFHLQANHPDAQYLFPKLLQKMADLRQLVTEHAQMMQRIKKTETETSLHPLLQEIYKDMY
Chain of Bile acid receptor (Homo sapiens) (Q96RI1 whole entry, looked up): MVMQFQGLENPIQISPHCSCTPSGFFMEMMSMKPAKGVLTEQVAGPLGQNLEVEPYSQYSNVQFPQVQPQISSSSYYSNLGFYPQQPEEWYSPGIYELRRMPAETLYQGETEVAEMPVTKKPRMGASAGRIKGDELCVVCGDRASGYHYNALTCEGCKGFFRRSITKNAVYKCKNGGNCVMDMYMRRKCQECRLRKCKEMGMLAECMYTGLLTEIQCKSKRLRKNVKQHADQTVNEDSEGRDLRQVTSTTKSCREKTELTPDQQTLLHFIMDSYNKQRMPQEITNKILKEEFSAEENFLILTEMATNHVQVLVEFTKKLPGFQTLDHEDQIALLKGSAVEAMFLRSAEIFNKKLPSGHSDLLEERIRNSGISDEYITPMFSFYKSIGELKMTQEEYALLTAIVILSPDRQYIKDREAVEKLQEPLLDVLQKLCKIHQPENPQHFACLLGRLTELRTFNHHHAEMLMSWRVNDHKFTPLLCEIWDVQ
Chain of Vitamin D3 receptor (Homo sapiens) (P11473 whole entry, looked up): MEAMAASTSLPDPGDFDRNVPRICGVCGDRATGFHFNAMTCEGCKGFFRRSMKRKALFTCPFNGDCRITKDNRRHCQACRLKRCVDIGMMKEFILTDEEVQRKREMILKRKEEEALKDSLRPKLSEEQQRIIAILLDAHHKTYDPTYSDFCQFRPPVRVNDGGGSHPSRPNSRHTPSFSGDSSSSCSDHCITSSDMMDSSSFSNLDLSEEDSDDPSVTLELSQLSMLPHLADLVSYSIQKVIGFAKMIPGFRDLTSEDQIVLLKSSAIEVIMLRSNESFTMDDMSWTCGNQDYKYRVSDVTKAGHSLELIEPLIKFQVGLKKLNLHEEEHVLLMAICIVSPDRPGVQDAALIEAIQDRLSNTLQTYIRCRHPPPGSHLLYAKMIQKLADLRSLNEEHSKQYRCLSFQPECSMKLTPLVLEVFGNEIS

COc1ccc(C(=O)CC(=O)c2ccc(C(C)(C)C)cc2)cc1
not listed: [16] | [17] | [18] | [19]
inactive: all other assays above

CC(C)OB(OC(C)C)OC(C)C
not listed: [2] | [4] | [5] | [19]
inactive: all other assays above

COC(=O)Nc1nc2ccc(S(=O)c3ccccc3)cc2[nH]1 (stereo not given)
not listed: [1] | [2] | [4] | [6] | [9] | [16] | [17]
inactive: all other assays above

c1ccc2sc(SSN3CCOCC3)nc2c1
active: [1] 15.5 µM | [10] 19.5 µM and 49 µM | [18] 19.3 µM and 54.5 µM
inactive: [3] | [16] | [6] | [7] | [9] | [11] | [12] | [13] | [14]

OCCO
not listed: [5] | [10] | [18]
inactive: all other assays above

CCCCC(CC)COC(=O)c1ccc(N(C)C)cc1 (stereo not given)
not listed: [16] | [19]
inactive: all other assays above

S=C(NC1CCCCC1)NC1CCCCC1
active: [10] 24.5 µM | [18] 48.6 µM
inactive: [2] | [5] | [7] | [8] | [11] | [12] | [13] | [14] | [17]

OC[C@H]1O[C@@H]2O[C@H]3[C@H](O)[C@@H](O)[C@@H](O[C@H]4[C@H](O)[C@@H](O)[C@@H](O[C@H]5[C@H](O)[C@@H](O)[C@@H](O[C@H]6[C@H](O)[C@@H](O)[C@@H](O[C@H]7[C@H](O)[C@@H](O)[C@@H](O[C@H]8[C@H](O)[C@@H](O)[C@@H](O[C@H]1[C@H](O)[C@H]2O)O[C@@H]8CO)O[C@@H]7CO)O[C@@H]6CO)O[C@@H]5CO)O[C@@H]4CO)O[C@@H]3CO
not listed: [2] | [4] | [6] | [8] | [9] | [16] | [17]
inactive: all other assays above

Cc1cc2nc3c(=O)[nH]c(=O)nc-3n(C[C@H](O)[C@H](O)[C@H](O)CO)c2cc1C
not listed: [5] | [8] | [9] | [10] | [17]
inactive: all other assays above

Oc1ccc(O)cc1
active: [18] 21.6 µM and 38.6 µM and 23.7 µM
not listed: [6] | [8] | [9] | [13] | [16] | [17]
inactive: all other assays above

c1ccc2c(c1)Oc1ccccc1S2
not listed: [5] | [6] | [9] | [10] | [15] | [16] | [17]
inactive: all other assays above

CC(=O)c1ccccn1
not listed: [5] | [17] | [19]
inactive: all other assays above
